G9a inh: blocks human histone lysine methyltransferase G9a; Q96KQ7; G9a H3K9 monomethylation, AlphaScreen, 2 h; Potency, µM (doses to about 102 µM), usual class: inhibitors; hit rate 8.8% among 350,000; AID 504332; further: nearly all actives have a fitted effect of over 75% in size
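G9a (20 nM) preincubated 15 min RT with compounds, then 500 nM biotinylated H3K9 peptide and 20 uM SAM added; 2 h RT reaction. Monomethyl-H3K9 product detected by AlphaScreen with anti-H3K9me1 antibody, streptavidin donor and anti-rabbit IgG acceptor beads.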
JMJD2A Tudor inh: blocks the human JMJD2A Tudor domain; O75164; Potency, µM (series often up to 114 µM), most hits filed as inhibitors; AlphaScreen JMJD2A-Tudor / H3K4me3 peptide binding; hit rate 4.4% among 390,000; AID 504339; further: nearly all actives have a fitted effect of over 50% in size
PLK1 PBD block: PLK1 (human) polo-box domain binding inhibition | P53350 | Plk1 PBD binding of FITC phosphopeptide, fluorescence polarization | Potency, µM, usual class: inhibitors | hit rate 2.8% among 360,000; further: series mostly up to about 57 µM; nearly all actives have a fitted effect of over 65% in size
HP1b binding inh: blocks HP1-beta chromodomain binding to methylated histone tails | AlphaScreen HP1-beta / biotin-H3K9me3 peptide binding | Potency, µM (series often up to 114 µM), usual class: inhibitors | P83916 | hit rate 0.56% among 390,000; further: nearly all actives have a fitted effect of over 70% in size
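AlphaScreen: HP1-beta (50 nM) preformed 30 min with biotin-H3(1-18)K9me3 peptide (50 nM) in PBS pH 7.4, 0.01% Tween-20. Compound added for 30 min at RT, then streptavidin donor/nickel chelate acceptor beads (10 ug/mL) for 30 min.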
Sfp inh: inhibitors of Bacillus subtilis Sfp phosphopantetheinyl transferase; Q9F4F7; Biochemical Sfp PPTase activity, qHTS; Potency, µM, usual class: inhibitors; hit rate 3.5% among 310,000; AID 1490;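 further: the enzyme is Sfp with the accession as filed and its product quenches rhodamine fluorescence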
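After 15 min at room temperature with compound, 15 nM Sfp received 5 uM rhodamine-CoA plus 12.5 uM BHQ-2-ybbR (50 mM Hepes pH 7.6, 10 mM MgCl2). Rate came from the fluorescence difference over 30 min, ex 525/em 598 nm.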
BAZ2B block: BAZ2B (human) inhibition; Potency, µM (doses to about 114 µM), most hits filed as inhibitors; Q9UIF8; AID 504333; hit rate 4.4% among 360,000; AlphaScreen BAZ2B-H3K14Ac peptide displacement; further: nearly all actives have a fitted effect of over 60% in size
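AlphaScreen displacement of biotin-H3(5-23)K14Ac peptide (50 nM final) from BAZ2B (50 nM final) in PBS pH 7.4, 0.01% Tween-20; complex preformed 30 min RT, then compounds (top 110 uM) 30 min RT, beads 20 min dark.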
A number is an active result; . = inactive; ? = inconclusive; / = no result shown; [ ] = another dose, or the depositor's remark. Sampled rows, rich in hits. Any-hit rate of the full collection: about 12%. The call rests on the fitted dose curve; in most records, active means well fitted curve in the direction sought with a large enough effect; inconclusive means small, poorly fitted or top-dose-only effect, or another doubt; inactive means no such curve, though single readings can be large; an effect the other way counts as inactive or inconclusive.

SMILES	G9a inh	JMJD2A Tudor inh	PLK1 PBD block	HP1b binding inh	Sfp inh	BAZ2B block
CCOC(=O)Oc1c(OC)cc(C(=O)O[C@@H]2C[C@@H]3CN4CCc5c([nH]c6cc(OC)ccc56)[C@H]4C[C@@H]3[C@H](C(=O)OC)[C@H]2OC)cc1OC	8.91µM	?	.	.	/	?
N/C(=N\O)c1ccc(NC(=O)c2ccc(Br)o2)cc1	.[12.7 µM]	?	15µM	?	.	.
C=CC[C@@H](CC(=O)NCCO)C(=O)N[C@@H](C)COC(=O)[C@@H](CC=C)Cc1ccc(F)cc1	/	.	.	.	/	/
N#Cc1c(/N=C/c2ccc(-c3ccccc3C(=O)O)o2)sc2c1CCCC2	31.6µM	79.4µM	37.7µM	.	.	44.7µM
CS(=O)(=O)N(CC(=O)Nc1ccc(F)cc1F)C1CCCCC1	/	.	.	.	.	.
CCOC(=O)c1c(-c2ccccc2)oc2ccc(O)cc12	.[0.501 µM]	.	.	.	40µM	71µM
COc1cc(/C=C2/SC(=S)N(CC3CCCO3)C2=O)ccc1O (centres undefined)	28.2µM	?	.	44.7µM	?	44.7µM
COc1cccc(/C=C2\N=C(SC)SC2=O)c1OC	.	.	.	.	.	.
CN(C)Cc1cccc([N+](=O)[O-])c1O	50µM	.[11.4 µM]	.	.	.	.
O=C(Cn1nc(C(=O)O)c2ccccc2c1=O)Nc1ccc(F)cc1F	.	.	.	.	.	.
Cc1ccc(C)c(OCCCNC2CCCC2)c1C	7.08µM	0.794µM	.	?	.	?
CC(=O)Nc1ccc(S(=O)(=O)NCC(=O)NCCc2ccc(S(N)(=O)=O)cc2)cc1	.	.	.	.	.	.
COCCN=C1NN=C(c2ccc(NC(C)=O)cc2)CS1	?	.	?	.	40µM	.
CC(C)N(Cc1ccccc1)S(=O)(=O)c1ccc(N2CCCCS2(=O)=O)cc1	.[12.7 µM]	.	/	.	/	.
CCc1ccc2oc(=O)cc(CN3CCN(Cc4ccccc4)CC3)c2c1	44.7µM	.	.	.	.	.
O=C(O)CCc1ccc(-c2ccccc2)n1-c1cccc(C(=O)O)c1	.[2.33 µM]	?	.	.	71µM	?
S=C(Nc1ccc2c(c1)OCCO2)Nc1ccc2c(c1)OCO2	50.1µM	.	.	.	.	?
O=S(=O)(NCCc1cn2ccccc2n1)c1ccc2c(c1)OCCO2	.	.	.	.	.	.
CCN(CC)c1ccc(NC(=O)c2sc3ccccc3c2Cl)cc1	5.01µM	11.2µM	/	?	/	11.2µM
COc1ccccc1OCCSc1nc(-c2ccc(C(C)(C)C)cc2)nc2cc(=O)[nH]n12	.	.	/	.	/	?
CCNc1nc(NCc2ccc(F)cc2)c2cnn(C)c2n1	.	50µM	/	.	/	.
O=C1NC[C@H](CCCCN2C[C@@H](Cc3ccccc3)N(CC3CCCCC3)C(=O)C2=O)N(CCC2CCCCC2)C1=O	/	/	.	/	/	/
Cc1nnc(SCC(=O)Nc2sccc2C(N)=O)s1	?	.	.	.	/	.
COc1ccc(C(C)=O)cc1COC(=O)CCNS(=O)(=O)c1ccc(C(C)=O)cc1	.	.	.	.	.	.
Cc1cc(Cl)c2oc(C(=O)N(C)CCc3cnn(C)c3)c(C)c2c1	.	?	23.8µM	.	.	.
SMILES	G9a inh	JMJD2A Tudor inh	PLK1 PBD block	HP1b binding inh	Sfp inh	BAZ2B block
COc1ccc(C2C(CC(=O)O)=C(Nc3ccccc3)C(=O)N2c2ccccc2)cc1 (centres undefined)	?	.	.	.	.	.
COc1ccc(CCNC(=O)CSc2ccc(NC(C)=O)cc2)cc1OC	.	.	13.4µM	.	.	.
CCOC(=O)NNc1ccccc1	/	.	.	.	.	.
COCCn1c(-c2ccc(OC)cc2)cnc1SCC(=O)Nc1ccc(OC)cc1OC	?	.	?	.	.	44.7µM
CC1=CC23C(=O)C(C=C(CO)[C@@H](O)[C@]2(O)[C@H]1O)[C@H]1[C@@H](C[C@H]3C)C1(C)C (some centres undefined)	/	/	/	/	.	/
Cc1c(Cl)cccc1NC(=O)CSc1cc(-c2ccccc2)ncn1	.	.	/	.	/	.
O=C(Oc1ccccc1)N1CCC2(CCCN(c3ccc(-c4ccccc4)cc3)C2)CC1	.[12.7 µM]	/	/	/	.	/
COCCOC(=O)C1=C(C)NC(SCC(=O)NC(C)(C)C)=C(C#N)C1c1ccco1 (centres undefined)	.	89.1µM	.	.	.	.
CCCCN(C)S(=O)(=O)c1cc2c3c(c1)CCC(=O)N3CCC2	.	.	.	.	.	.
Cc1ccc2c(c1)-c1c(cnn1CC(=O)N(Cc1ccco1)C1CCCCC1)CO2	.	?	.	.	.	.
COc1cc(OC)cc(C(=O)NCCCCc2ccccc2)c1	/	.	.	.	/	/
CC1=C(SCc2ccccc2)C(=O)c2ccccc2C1=O	/	14µM	4.7µM	?	/	/
Cc1ccc(NC(=O)Cn2nc(-c3ccc(Cl)cc3)c3ccccc3c2=O)cc1	.	.	/	.	/	.
COc1ccc(N2CCN(C(=O)c3ccc(F)cc3)CC2)c([N+](=O)[O-])c1	.	.	.	.	.	?
CSc1ccc(-c2nc3ncccn3c2Nc2ccc(C)c(C)c2)cc1	.	.	/	.	/	.
O=C(N/N=C/c1ccc(-c2ccccc2[N+](=O)[O-])o1)[C@H]1C[C@@H]1c1ccccc1	8.9µM	?	.	.	25µM	?
CCOc1ccc2c(c1)c(=O)c(C(=O)c1ccc(CC)cc1)cn2CC(=O)Nc1ccccc1OC	.	?	/	.	/	.
COc1cc(NC(=O)COC(C)=O)c(C)cc1[N+](=O)[O-]	.	.	26.7µM	.	.	.
CCOc1cccc(C2C(C(=O)c3ccc(C)o3)=C(O)C(=O)N2c2nnc(C)s2)c1 (centres undefined)	/	1.1µM	.	?	/	/
COCc1c(C(=O)N2CCN(CCOc3ccccc3)CC2)oc2ccccc12	?	.	.	.	/	.
COc1ncnc2c1ncn2CC1COC(C)(C)O1 (centres undefined)	/	.	.	.	/	/
Cc1ccc(C)c(NC(=O)c2cc(S(=O)(=O)N3CCCCC3)ccc2N2CCOCC2)c1	.[12.7 µM]	.	.	.	/	.
CCCCNC(=O)CSc1cc(=O)n(C)c2ccccc12	.[12.7 µM]	.[11.4 µM]	26.7µM	.	.	.
COCc1cc(=O)[nH]c(SCCS(=O)(=O)c2ccc(C)cc2)n1	/	.	.	.	.	.
CCNC(=O)c1cnc2c(-c3ccccc3)c(C)nn2c1C	.	.	/	.	/	.
O=C(CCN1CCCCCC1)Nc1ccc2c(c1)OCCO2	?	5µM	.	?	.	56µM
Cc1[nH][nH]c(=O)c1C(c1ccccc1[N+](=O)[O-])C(C#N)C#N (centres undefined)	40µM	.	.	.	.	.
COc1ccccc1NC(=O)Cn1nc(-c2ccc(Cl)cc2)c2ccccc2c1=O	10µM	.	.	.	?	.
CC(C)C(NC(=O)c1ccco1)C(=O)NC1CCCCCC1 (centres undefined)	79µM	.	.	.	.	.

Screening results (PubChem BioAssay)
